This is one part of a sample in which the strongest signals are shown more often than they occur.
Experiments:
Test in all cases: glycan array binding signal (z-score within array); higher = stronger binding
Settings in all cases: glycan notation: IUPAC condensed, linker removed; mutation: Y228W
[1] = molecular target: Gal(b1-4)GlcNAc(b1-3)Gal(b1-4)GlcNAc(b1-2)[Gal(b1-4)GlcNAc(b1-3)Gal(b1-4)GlcNAc(b1-6)]Man(a1-6)[Gal(b1-4)GlcNAc(b1-3)Gal(b1-4)GlcNAc(b1-2)Man(a1-3)]Man(b1-4)GlcNAc(b1-4)[Fuc(a1-6)]GlcNAc
Method in brief: (§1)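 Glycan array data were curated from 3228 arrays in the Consortium for Functional Glycomics database and kept only where the protein sequence was available. Glycan names were converted to IUPAC-condensed notation, and columns mapping to the same glycan were averaged. The binding signal is a within-array Z-score, averaged across arrays of the same protein sequence at different concentrations or buffers and across linkers. Negative Z-scores can be read as non-binding.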

[2] = molecular target: Gal(b1-4)GlcNAc(b1-3)Gal(b1-4)GlcNAc(b1-3)Gal(b1-4)GlcNAc(b1-2)[Gal(b1-4)GlcNAc(b1-3)Gal(b1-4)GlcNAc(b1-3)Gal(b1-4)GlcNAc(b1-6)]Man(a1-6)[Gal(b1-4)GlcNAc(b1-3)Gal(b1-4)GlcNAc(b1-3)Gal(b1-4)GlcNAc(b1-2)Man(a1-3)]Man(b1-4)GlcNAc(b1-4)[Fuc(a1-6)]GlcNAc
Method in brief: as §1

[3] = molecular target: Gal(b1-4)GlcNAc(b1-3)Gal(b1-4)GlcNAc(b1-3)Gal(b1-4)GlcNAc(b1-3)Gal(b1-4)GlcNAc(b1-3)Gal(b1-4)GlcNAc(b1-2)Man(a1-3)[Gal(b1-4)GlcNAc(b1-3)Gal(b1-4)GlcNAc(b1-3)Gal(b1-4)GlcNAc(b1-3)Gal(b1-4)GlcNAc(b1-3)Gal(b1-4)GlcNAc(b1-2)Man(a1-6)]Man(b1-4)GlcNAc(b1-4)GlcNAc
Method in brief: as §1

[4] = molecular target: Gal(b1-4)GlcNAc(b1-6)[Gal(b1-3)]GalNAc
Method in brief: as §1

[5] = molecular target: Gal3S(b1-4)[Fuc(a1-3)]GlcNAc6S
Method in brief: as §1

Gal6S(b1-3)GlcNAc6S = molecular target: Gal6S(b1-3)GlcNAc6S
Method in brief: as §1

Gal6S(b1-4)GlcNAc6S = molecular target: Gal6S(b1-4)GlcNAc6S
Method in brief: as §1

[6] = molecular target: GalNAc(b1-4)GlcNAc(b1-3)GalNAc(b1-4)GlcNAc
Method in brief: as §1

Glc(a1-4)Glc = molecular target: Glc(a1-4)Glc
Method in brief: as §1

GlcA(b1-6)Gal = molecular target: GlcA(b1-6)Gal
Method in brief: as §1

[7] = molecular target: GlcNAc(a1-3)Gal(b1-4)GlcNAc
Method in brief: as §1

GlcNAc(b1-3)Gal = molecular target: GlcNAc(b1-3)Gal
Method in brief: as §1

[8] = molecular target: GlcNAc(b1-4)Gal(b1-4)GlcNAc
Method in brief: as §1

Man(a1-3)[Man(a1-6)]Man = molecular target: Man(a1-3)[Man(a1-6)]Man
Method in brief: as §1

[9] = molecular target: Man(a1-3)[Man(a1-6)]Man(a1-6)[Man(a1-3)]Man
Method in brief: as §1

[10] = molecular target: Neu5Ac(a2-3)Gal(b1-3)GalNAc6S
Method in brief: as §1

[11] = molecular target: Neu5Ac(a2-3)Gal(b1-3)GlcNAc(b1-2)Man(a1-3)[Neu5Ac(a2-3)Gal(b1-3)GlcNAc(b1-2)Man(a1-6)]Man(b1-4)GlcNAc(b1-4)GlcNAc
Method in brief: as §1

[12] = molecular target: Neu5Ac(a2-3)Gal(b1-3)[Fuc(a1-4)]GlcNAc(b1-3)Gal(b1-4)[Fuc(a1-3)]GlcNAc
Method in brief: as §1

[13] = molecular target: Neu5Ac(a2-3)Gal(b1-4)GlcNAc(b1-3)Gal(b1-4)[Fuc(a1-3)]GlcNAc
Method in brief: as §1

[14] = molecular target: Neu5Ac(a2-3)Gal(b1-4)[Fuc(a1-3)]GlcNAc(b1-3)Gal
Method in brief: as §1

[15] = molecular target: Neu5Ac(a2-3)[GalNAc(b1-4)]Gal(b1-4)GlcNAc
Method in brief: as §1

[16] = molecular target: Neu5Ac(a2-6)Gal(b1-4)GlcNAc(b1-2)Man(a1-3)[Gal(b1-4)GlcNAc(b1-2)Man(a1-6)]Man(b1-4)GlcNAc(b1-4)GlcNAc
Method in brief: as §1

[17] = molecular target: Neu5Ac(a2-6)Gal(b1-4)GlcNAc(b1-2)Man(a1-3)[Man(a1-6)]Man(b1-4)GlcNAc(b1-4)GlcNAc
Method in brief: as §1

[18] = molecular target: Neu5Ac(a2-6)Gal(b1-4)GlcNAc(b1-2)Man(a1-3)[Neu5Ac(a2-6)Gal(b1-4)GlcNAc(b1-2)Man(a1-6)]Man(b1-4)GlcNAc(b1-4)[Fuc(a1-6)]GlcNAc
Method in brief: as §1

[19] = molecular target: Neu5Ac(a2-6)Gal(b1-4)GlcNAc(b1-2)Man(a1-6)[Gal(b1-4)GlcNAc(b1-2)Man(a1-3)]Man(b1-4)GlcNAc(b1-4)GlcNAc
Method in brief: as §1

[20] = molecular target: Neu5Ac(a2-6)GalNAc(b1-4)GlcNAc6S
Method in brief: as §1

Neu5Ac(a2-8)Neu5Ac = molecular target: Neu5Ac(a2-8)Neu5Ac
Method in brief: as §1

[21] = molecular target: Neu5Gc(a2-3)Gal(b1-4)GlcNAc
Method in brief: as §1

[22] = molecular target: Neu5Gc(a2-8)Neu5Gc(a2-3)Gal(b1-4)GlcNAc(b1-3)Gal(b1-4)GlcNAc
Method in brief: as §1

B1: Epa1-NP-mutant-Y228W (Candida glabrata), Q6VBJ0 (protein)
chain: MILNPALFLNKCVCIYTTLILLLLTNGGYATSSNDISLASKDPTTFPLGCSPDITTPKKGLSMELYSYDFRKKGSYPCWDAAYLDPNYPRTGYKSHRLLAKVDGVTGNINFYYHATKGCTPQLGHLPASYNYPKPLTMTNFTMLLYGYFRPKVTGFHTFTISADDLLFVNFGAGNAFDCCRRDSSADHFGNYQAYAIWGSKTAKDELTVHLDAGVYYPIRLFYNNREWDGALSFTFKTESNENTVSDFSEYFFSLDDTEEGCPGLISYDSSCASVKTSKIIGIDYHTETPNENLVPITKTIYHLGIPCTGTTTTPLCGSGFYDPLANKCVTINTSSTSSVTKTTSHTTSKEVSFHSSISSQKTLIPKSIPSPYGPIKSQSIPTEMETSSEISSSEYAFSDVISTPSHSPYTKKHSSLNSSSYTSTVIHSLTSYSISQGIFSTSLSEQNITSKSSTDKFSTATSMSNNITQSSIIISQFSTNNENYTTTSMHTSSDKISTETLNNSISTTTSILFSNSSTILKNNTTIISSDKDTHYHPVNPTIVCSTNKTEIICASITQPSISNSNNHWSSSVLKFNSTTVRSTLPSSAGSNETSINVPFSSSTESNTSTSSTSTSNSKMVRSTLPSSAGSNETSISVPFSSSTESNTSTSSTSTSNSKMVRSTLPSSAGSNETSINVPFSSSTESNTSTSSTSTSNSKTVRSTPFSSAGIIMTSLSQRNNKSASSYASSNSKCYNTADSCRKVHSTPSYLLTSSYTSEGVDYDCSLVSTKLKINDTNCVNNKHTTKSCLKTSVTTTIPTLEIKTARKSSSNTIGLHSYPTSSPNKSISSAPIIGYISSFKTIKTASPSYQTSDLTTITTITSLNNPGSTAVENTHESNDKSRKTSSNDISSKHSVIKETKDAVESSNKSHQTNTLKCSSIIIASSSHNSYESLGGTTLTLTLSKVYSPQNNDTLPFLEISEVNPSRTVLPESSKMMQYLTSTEERNKTARNTIATNIVSISTFHFEGEGNAIRMGYTQLLLMLIGIIVMNIGT
glycan array binding signal (z-score) [1]: 2.98
glycan array binding signal (z-score) [2]: 3.05
glycan array binding signal (z-score) [3]: 1.78
glycan array binding signal (z-score) [4]: 2.77
glycan array binding signal (z-score) [5]: -0.015
glycan array binding signal (z-score) (Gal6S(b1-3)GlcNAc6S): 0.205
glycan array binding signal (z-score) (Gal6S(b1-4)GlcNAc6S): 3.63
glycan array binding signal (z-score) [6]: -0.329
glycan array binding signal (z-score) (Glc(a1-4)Glc): -0.29
glycan array binding signal (z-score) (GlcA(b1-6)Gal): 0.341
glycan array binding signal (z-score) [7]: -0.131
glycan array binding signal (z-score) (GlcNAc(b1-3)Gal): -0.421
glycan array binding signal (z-score) [8]: -0.126
glycan array binding signal (z-score) (Man(a1-3)[Man(a1-6)]Man): -0.183
glycan array binding signal (z-score) [9]: -0.095
glycan array binding signal (z-score) [10]: -0.312
glycan array binding signal (z-score) [11]: -0.117
glycan array binding signal (z-score) [12]: 0.021
glycan array binding signal (z-score) [13]: -0.295
glycan array binding signal (z-score) [14]: -0.343
glycan array binding signal (z-score) [15]: -0.228
glycan array binding signal (z-score) [16]: -0.285
glycan array binding signal (z-score) [17]: 0.235
glycan array binding signal (z-score) [18]: -0.238
glycan array binding signal (z-score) [19]: -0.14
glycan array binding signal (z-score) [20]: -0.172
glycan array binding signal (z-score) (Neu5Ac(a2-8)Neu5Ac): -0.272
glycan array binding signal (z-score) [21]: -0.19
glycan array binding signal (z-score) [22]: -0.388

Reference: the supplement of paper PMC8728848
